A selection: hits, their analogues and other compounds. The true share with any hit is near 4.1%.
hcDAF-12 act – H. contortus DAF-12 nuclear receptor activators, primary screen, cell-based, luminescence, HEK293, lit1-tk-luc reporter. HEK293 hcDAF-12 lit1-tk-luc reporter; 0% DMSO, 100% Δ7-dafachronic acid. activation, % at 6.8 µM. 370,000 tested, 1.4% active;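 active means activation above the mean of all tested compounds plus 3 SD, cut at about 5.5% in these data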;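 further: 100% = response to 3 µM Δ7-dafachronic acid high control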
ssDAF-12 act – S. stercoralis DAF-12 nuclear receptor activators, primary screen, cell-based, luminescence, HEK293, GRIP1 co-expression, lit1-tk-luc | Nuclear hormone receptor DAF-12 (Strongyloides stercoralis) | HEK293 ssDAF-12/GRIP1 lit1-tk-luc reporter; % of 3 µM dafachronic acid response | activation, % at 6.8 µM | 370,000 tested, 1% active;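 active means activation above the mean over all tested compounds plus 3 SD, cut at about 0.9% in these data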;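 further: 0% = DMSO-only wells and 100% = 3 µM delta7-dafachronic acid wells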
hgDAF12 agonist – H. glycines DAF-12 receptor agonists, primary screen, cell-based, luminescence, HEK293, GAL4 fusion, UAS-luciferase; Nuclear hormone receptor DAF-12 (Heterodera glycines), GAL4 fusion; activation, % at 6.8 µM; AID 687014, 2013; 370,000 tested, 1.8% active; HEK293 GAL4-hgDAF12 UAS-luciferase reporter, agonist luminescence; normalized to butyrate control;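 active means activation above a cutoff set at the mean of all screened compounds plus 3 SD, cut at about 10% in these data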;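 further: 0% = DMSO wells and 100% = sodium butyrate wells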
DAX1 inh-1 – DAX1 (NR0B1) inhibitors on StAR promoter, primary screen, cell-based, luminescence, SF-1 (NR5A1), full-length DAX-1; inhibition, % at 6.8 µM; 370,000 tested, 1.1% active; AID 652010, 2013; HEK293T StAR-luciferase reporter, SF-1/DAX-1 repression relief;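 active means inhibition above the mean over all tested compounds plus 3 SD, cut at about 3.6% in these data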;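 further: 0% = DAX-1 cells with DMSO and 100% = cells lacking DAX-1 with DMSO; higher inhibition means more luminescence from relief of DAX-1 repression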
DAX1 inh-2 – DAX1 (NR0B1) inhibitors, primary screen, cell-based, HEK293, Gal4-DAX1, luciferase luminescence; Nuclear receptor subfamily 0 group B member 1 (Homo sapiens), P51843; inhibition, % at 6.75 µM; 340,000 tested, 0.99% active; AID 504766, 2011; HEK293 Gal4-DAX1 luciferase reporter;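 active means inhibition above the mean over all tested compounds plus 3 SD, cut at about 4.2% in these data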;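 further: 0% = DAX1-transfected cells with DMSO and 100% = empty-vector control cells with DMSO; inhibition shows as a rise in luminescence from relieved DAX1 repression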
Target sequence (P51843 207-470 limits assumed): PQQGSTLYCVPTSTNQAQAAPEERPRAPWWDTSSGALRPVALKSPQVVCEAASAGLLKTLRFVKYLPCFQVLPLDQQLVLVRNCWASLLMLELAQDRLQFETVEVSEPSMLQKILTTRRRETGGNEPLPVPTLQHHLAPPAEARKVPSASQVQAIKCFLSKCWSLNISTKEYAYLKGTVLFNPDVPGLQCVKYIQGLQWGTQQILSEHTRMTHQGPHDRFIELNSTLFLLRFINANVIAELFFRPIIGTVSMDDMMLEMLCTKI
LXR ag – LXR agonists, Gal4 luciferase reporter, confirmation, counter-screen for hcDAF-12 agonist project, cell-based, luminescence, HEK293, H. contortus campaign | 3,400 tested, under 10 active | shares compounds with hcDAF-12 act | activation, % at 6.8 µM | HEK293 Gal4-LXR tk-luc reporter, 24 h; normalized: DMSO 0%, positive control 100% | AID 743027, 2013;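 active means mean percent activation of the reporter above a cutoff set as the average over tested compounds plus their standard deviation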
hcDAF12 ag – H. contortus DAF-12 receptor agonists, confirmation, cell-based, luminescence, HEK293, lit1-tk-luc, triplicate | shares compounds with hcDAF-12 act | 3,400 tested, 61% active | HEK293 hcDAF-12 lit1-tk-luc reporter; % of Δ7-dafachronic acid response | activation, % at 6.8 µM | AID 743032, 2013;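 active means mean activation across triplicate tests above the threshold derived from the earlier primary screen, cut at about 5.5% in these data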;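 further: 0% = DMSO only wells and 100% = 3 µM Δ7-dafachronic acid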
* marks the source's active call; other numbers are inactive results; . = no result given.

SMILES	hcDAF-12 act	ssDAF-12 act	hgDAF12 agonist	DAX1 inh-1	DAX1 inh-2	LXR ag	hcDAF12 ag
COC(=O)[C@]12C[C@H](CC(=O)NCc3ccc(OC)c(OC)c3)C(=O)N(Cc3ccccc3)C1=C[C@H](COCc1ccccc1)O[C@@H]2C	-3	-1	-4	-2	.	.	.
O=C(COC(=O)c1cncc(Br)c1)Nc1ccc2c(c1)OCO2	7.0*	0	1	0	2	0	4
Cc1csc(NC(=O)CSc2sc3c(O)cc(=O)[nH]c3c2C#N)n1	6.6*	0	0	0	-1	0	3
Nc1cc(N)cc(-c2nc3ccccc3[nH]2)c1	8.9*	0	2	1	0	0	4
CCS(=O)(=O)N1CCC(C(=O)Nc2ccc3c(c2)CCC3)CC1	0	0	2	0	1	.	.
O=C(COC(=O)c1ccc([N+](=O)[O-])o1)Nc1ccc(F)cc1	0	-1	0	-2	-1	.	.
CC(=O)Nc1ccc(NC(=O)CN2C(=O)COc3ccc(S(=O)(=O)N4CCOCC4)cc32)cc1	0	-1	1	0	1	.	.
N#C/C(=C\c1ccc2c(c1)OCO2)C(N)=S	0	0	-2	0	.	.	.
CC(C)NC(=O)c1ccc2c3n(nc2c1)-c1ccccc1CO3	6.9*	0	9	3	-4	2	8.1*
Cc1ccc2nc(-c3ccc(C#N)cc3)c(Cc3ccccn3)n2c1	1	0	6	3	.	.	.
Cn1c(N)c(C(=O)COC(=O)CNC(=O)c2ccccc2F)c(=O)n(C)c1=O	0	-1	-2	0	0	.	.
C(=N/n1c2ccccc2c2ccccc21)/c1ccco1	1	-1	1	0	1	.	.
C=CCOn1c(=O)c(-c2ccccc2)[n+]([O-])c2ccccc21	4	0	-2	0	0	.	.
Nc1ccc2nc(-c3ccc(Cl)cc3)[nH]c2c1	7.0*	0	4	2	2	1	4
CCOC(=O)c1cnc(-c2ccccc2)nc1N(C)C	11*	1	11*	2	3	0	9.4*
O=C1CNC(=S)N1c1nc2ccccc2s1	6.8*	0	5	1	1	0	8.0*
O=C(Nc1ccsc1C(=O)O)c1cccc(Oc2ccccc2)c1	7.8*	0	13*	2	0	1	7.3*
O=C1c2ccccc2CCC12N=NCC2c1ccc(Cl)cc1 (stereo not given)	7.4*	0	4	1	-3	0	5
COc1ccc(-c2nc3ccc(C)cn3c2Cc2ccccc2C(F)(F)F)cc1OC	-2	-1	1	1	.	.	.
Cc1[nH]n(C(N)=S)c(=O)c1N=Nc1ccc2ccccc2c1	15*	1.3*	13*	3	1	1	9.0*
Cc1cc(O)c(C(=O)/C=C/c2ccc(C(C)C)cc2)c(=O)o1	8.6*	1.1*	11*	2	5.7*	0	3
O=C(COc1cccc(Cl)c1)N/N=C\c1cc2ccccc2nc1Cl	2	-1	-3	0	1	.	.
CC(C)C[C@H](NC1(C(=O)NC2CCCCC2)CCN(C(=O)OC(C)(C)C)CC1)C(=O)NCCc1c[nH]c2ccccc12	1	1	-1	.	.	.	.
Cc1cc(C)n(-c2ncccc2[N+](=O)[O-])n1	1	0	0	-1	0	.	.
Cc1[nH]c(C)c(S(=O)(=O)NCc2ccc(F)cc2)c1C(=O)N1CCCCC1	0	-1	1	-1	0	.	.
SMILES	hcDAF-12 act	ssDAF-12 act	hgDAF12 agonist	DAX1 inh-1	DAX1 inh-2	LXR ag	hcDAF12 ag
Oc1ccccc1-c1nc2c3ccccc3c3ccccc3c2[nH]1	7.5*	0	4	-1	2	0	5
COc1cccc(C(=O)O/N=C(\N)c2ccncc2)c1OC	1	-1	4	1	2	.	.
N/C(=N\OC(=O)c1ccc(Cl)cc1[N+](=O)[O-])c1ccccn1	8.6*	0	12*	1	3	1	2
N/C(=N\O)c1ccccc1-n1cccc1	-1	-2	1	0	-1	.	.
O=C(CNC(=O)c1cc(Cl)cc([N+](=O)[O-])c1)NC1CC1	0	0	1	1	0	.	.
Nc1ccccc1-n1cccc1	15*	1.6*	7	0	.	0	5
Cc1ccc(/C=C/C(=O)Nc2ncc(C)s2)o1	7.2*	0	9	3	2	1	5
Cn1c(CNc2ccccc2O)nc2ccccc21	8.4*	3.0*	4	0	0	0	9.0*
CC/C(=N\NC(=O)C1CCCC1)c1cccc(Br)c1	6.8*	1.8*	7	2	2	0	3
CCN(CC)S(=O)(=O)c1ccc2c(c1)N(CC(=O)Nc1ccc(NC(C)=O)cc1)C(=O)CO2	6.8*	0	-1	0	3	0	1
COc1ccc2[nH]c3c(C)c4ccncc4c(C)c3c2c1	7.3*	2.0*	0	-2	0	0	4
Cc1c(C(=O)N2CCC(C)(C(=O)NS(=O)(=O)C3CC3)C2)oc2ccccc12 (stereo not given)	-1	-1	0	-1	.	.	.
Cc1ccc2sc(NC(=O)CSc3nc(C)cc(C)c3C#N)nc2c1	11*	0.9*	12*	4.0*	1	1	11*
O=C(COC(=O)/C=C/c1ccco1)NCCN1C(=O)CSC1=O	-1	-1	1	0	2	.	.
CC(C)NC(=O)[C@H]1N2C(=O)c3ccccc3C2SC1(C)C (stereo not given in full)	-1	-1	0	0	0	.	.
COc1ccc(-n2c(SCC(=O)Nc3ccc(OCc4ccccc4)cc3)nnc2-c2ccc(C)cc2)cc1	-1	-1	10	-1	.	.	.
O=C(Nc1ccccc1)n1cc(-c2ccccn2)c(N2CCOCC2)n1	7.2*	2.2*	6	1	0	0	4
O=C(Nc1ccsc1C(=O)O)c1ccc(Cl)cc1	9.1*	3.0*	10	2	2	1	12*

High-throughput results deposited in PubChem by The Scripps Research Institute Molecular Screening Center.
